Source: PMC7862700, “An all-to-all approach to the identification of sequence-specific readers for epigenetic DNA modifications on cytosine”

Tests used:
Test in all cases: DAPPL (digital affinity profiling via proximity ligation, sequencing); 10 mM Tris-HCl pH 7.5, 50 mM NaCl, 1 mM DTT, 4% glycerol, room temperature, 30 min; GST-TFs on glutathione beads, 16-mer random dsDNA library, 0.1% formaldehyde crosslink after washing; high values mean tight binding
FEV = target: T1, FEV (Homo sapiens, UniProt Q99581 1-238); conditions: protein: recombinant; tags: N-terminal GST; dsDNA, one strand shown
T1 sequence: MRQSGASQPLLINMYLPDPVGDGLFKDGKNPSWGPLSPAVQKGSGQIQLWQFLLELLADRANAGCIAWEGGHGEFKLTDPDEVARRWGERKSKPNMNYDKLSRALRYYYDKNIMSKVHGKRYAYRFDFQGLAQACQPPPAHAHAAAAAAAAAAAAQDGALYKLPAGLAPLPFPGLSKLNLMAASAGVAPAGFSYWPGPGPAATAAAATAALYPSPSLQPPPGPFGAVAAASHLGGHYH
Outline: (§1)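 Binding signal is each hexamer's read frequency for a factor divided by its frequency in the tag-only sample. The factors were GST-fused human transcription factors from yeast, captured on glutathione beads, DNA-barcoded and pooled with that sample. Pools were incubated with 200 nmole of a random double-stranded 16-mer DNA library in Tris/NaCl/DTT/glycerol buffer at room temperature for 30 min, then washed, crosslinked with 0.1% formaldehyde, proximity-ligated with BsaI/T4 ligase (1 h, 37 °C), PCR-amplified and sequenced on an Illumina NextSeq500.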

ETV5 = ETV5 (Homo sapiens, UniProt P41161 1-510); conditions: protein: recombinant; tags: N-terminal GST; dsDNA, one strand shown
Chain of ETV5 (P41161 whole entry): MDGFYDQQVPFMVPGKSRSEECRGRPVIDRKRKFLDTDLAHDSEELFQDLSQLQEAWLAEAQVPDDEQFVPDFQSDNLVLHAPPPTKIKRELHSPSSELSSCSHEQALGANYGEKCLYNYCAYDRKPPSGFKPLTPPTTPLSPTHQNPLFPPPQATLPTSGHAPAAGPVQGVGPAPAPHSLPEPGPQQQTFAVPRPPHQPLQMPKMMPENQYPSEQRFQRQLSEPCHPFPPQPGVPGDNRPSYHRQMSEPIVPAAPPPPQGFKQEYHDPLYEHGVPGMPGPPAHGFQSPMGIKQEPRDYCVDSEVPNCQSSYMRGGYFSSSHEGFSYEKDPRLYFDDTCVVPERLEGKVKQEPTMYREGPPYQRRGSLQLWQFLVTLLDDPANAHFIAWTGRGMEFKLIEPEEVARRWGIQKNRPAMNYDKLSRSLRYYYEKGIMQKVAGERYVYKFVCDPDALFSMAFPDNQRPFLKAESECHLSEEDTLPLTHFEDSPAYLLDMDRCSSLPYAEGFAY
Outline: as §1

HSF1 = HSF1 (Homo sapiens, UniProt Q00613 1-529); conditions: protein: recombinant; tags: N-terminal GST; chain copies: 3; dsDNA, one strand shown
Chain of HSF1 (Q00613 whole entry): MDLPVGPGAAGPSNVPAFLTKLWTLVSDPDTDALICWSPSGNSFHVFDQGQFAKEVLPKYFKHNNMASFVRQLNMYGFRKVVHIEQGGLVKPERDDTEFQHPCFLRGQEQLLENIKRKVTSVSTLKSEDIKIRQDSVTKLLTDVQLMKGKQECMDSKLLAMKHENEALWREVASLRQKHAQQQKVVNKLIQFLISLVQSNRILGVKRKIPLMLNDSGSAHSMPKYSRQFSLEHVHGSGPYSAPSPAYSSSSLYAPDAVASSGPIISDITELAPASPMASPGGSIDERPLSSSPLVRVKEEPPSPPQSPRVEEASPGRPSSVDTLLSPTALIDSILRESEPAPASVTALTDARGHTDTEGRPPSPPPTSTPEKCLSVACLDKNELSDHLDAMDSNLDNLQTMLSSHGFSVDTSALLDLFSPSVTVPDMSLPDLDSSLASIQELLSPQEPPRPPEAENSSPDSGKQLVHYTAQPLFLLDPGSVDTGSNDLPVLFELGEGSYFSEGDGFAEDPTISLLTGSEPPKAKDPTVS
Outline: as §1

SPIC = target: T2, SPIC (Homo sapiens, UniProt Q8N5J4 1-248); conditions: protein: recombinant; tags: N-terminal GST; dsDNA, one strand shown
T2 sequence: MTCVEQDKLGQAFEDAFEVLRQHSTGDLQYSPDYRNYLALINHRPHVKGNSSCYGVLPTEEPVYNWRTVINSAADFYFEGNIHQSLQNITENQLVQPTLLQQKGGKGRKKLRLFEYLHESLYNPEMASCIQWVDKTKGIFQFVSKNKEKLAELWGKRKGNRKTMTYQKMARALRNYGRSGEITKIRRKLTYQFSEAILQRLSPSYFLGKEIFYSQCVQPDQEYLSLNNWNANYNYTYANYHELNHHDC
Outline: as §1

ELF4 = ELF4 (Homo sapiens, UniProt Q99607 1-663); conditions: protein: recombinant; tags: N-terminal GST; dsDNA, one strand shown
Chain of ELF4 (Q99607 whole entry): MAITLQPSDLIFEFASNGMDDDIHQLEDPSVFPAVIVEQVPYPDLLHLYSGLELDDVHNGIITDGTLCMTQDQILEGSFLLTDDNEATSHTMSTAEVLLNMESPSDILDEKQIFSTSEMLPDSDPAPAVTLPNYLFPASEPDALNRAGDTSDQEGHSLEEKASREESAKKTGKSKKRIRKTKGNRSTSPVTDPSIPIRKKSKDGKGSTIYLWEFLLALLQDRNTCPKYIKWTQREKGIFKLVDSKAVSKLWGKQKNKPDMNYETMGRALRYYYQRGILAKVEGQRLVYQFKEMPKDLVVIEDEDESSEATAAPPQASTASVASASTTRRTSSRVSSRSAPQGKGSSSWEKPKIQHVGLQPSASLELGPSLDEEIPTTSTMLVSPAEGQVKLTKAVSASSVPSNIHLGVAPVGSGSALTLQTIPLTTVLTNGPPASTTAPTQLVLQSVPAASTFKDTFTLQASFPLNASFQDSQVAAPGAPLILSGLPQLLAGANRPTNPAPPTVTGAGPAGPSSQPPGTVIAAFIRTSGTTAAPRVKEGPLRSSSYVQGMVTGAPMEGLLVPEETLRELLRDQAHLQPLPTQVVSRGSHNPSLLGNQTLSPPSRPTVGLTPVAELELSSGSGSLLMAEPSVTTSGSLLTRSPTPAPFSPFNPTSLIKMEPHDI
Outline: as §1

ELK4 = target: T3, ELK4 (Homo sapiens, UniProt P28324-2 1-405); conditions: protein: recombinant; tags: N-terminal GST; dsDNA, one strand shown
T3 sequence: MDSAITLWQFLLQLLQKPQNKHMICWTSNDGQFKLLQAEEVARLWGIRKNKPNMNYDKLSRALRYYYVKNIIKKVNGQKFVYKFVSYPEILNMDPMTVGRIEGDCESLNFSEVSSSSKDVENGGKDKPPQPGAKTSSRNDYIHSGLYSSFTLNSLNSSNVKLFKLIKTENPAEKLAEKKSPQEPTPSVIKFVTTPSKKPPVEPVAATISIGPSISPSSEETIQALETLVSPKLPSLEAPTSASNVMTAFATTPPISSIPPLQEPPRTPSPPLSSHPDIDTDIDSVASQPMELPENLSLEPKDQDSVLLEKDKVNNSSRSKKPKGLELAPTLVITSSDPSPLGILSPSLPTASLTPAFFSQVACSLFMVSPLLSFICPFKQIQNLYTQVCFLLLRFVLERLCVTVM
Outline: as §1

ETV2 = target: T4, ETV2 (Homo sapiens, UniProt O00321 1-342); conditions: protein: recombinant; tags: N-terminal GST; dsDNA, one strand shown
T4 sequence: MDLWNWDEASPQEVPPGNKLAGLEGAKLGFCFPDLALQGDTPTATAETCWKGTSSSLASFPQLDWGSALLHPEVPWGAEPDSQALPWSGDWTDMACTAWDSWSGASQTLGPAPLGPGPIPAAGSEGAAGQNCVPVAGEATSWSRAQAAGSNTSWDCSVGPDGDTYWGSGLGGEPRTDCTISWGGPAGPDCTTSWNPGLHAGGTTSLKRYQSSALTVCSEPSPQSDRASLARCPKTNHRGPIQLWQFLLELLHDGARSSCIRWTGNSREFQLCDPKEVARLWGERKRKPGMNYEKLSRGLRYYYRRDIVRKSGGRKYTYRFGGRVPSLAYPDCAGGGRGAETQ
Outline: as §1

ELF3 = target: T5, ELF3 (Homo sapiens, UniProt P78545 1-371); conditions: protein: recombinant; tags: N-terminal GST; dsDNA, one strand shown
T5 sequence: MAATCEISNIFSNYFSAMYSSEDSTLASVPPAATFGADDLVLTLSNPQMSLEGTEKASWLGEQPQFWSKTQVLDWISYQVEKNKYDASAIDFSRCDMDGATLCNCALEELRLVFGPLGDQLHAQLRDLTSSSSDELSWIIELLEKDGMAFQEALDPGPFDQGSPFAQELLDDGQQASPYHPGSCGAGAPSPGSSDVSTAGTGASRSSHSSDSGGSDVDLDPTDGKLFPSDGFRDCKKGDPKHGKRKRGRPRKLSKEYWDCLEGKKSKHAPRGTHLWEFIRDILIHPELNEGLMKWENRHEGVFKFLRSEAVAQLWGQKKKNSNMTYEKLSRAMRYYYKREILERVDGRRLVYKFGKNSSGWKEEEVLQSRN
Outline: as §1

CRX = CRX (Homo sapiens, UniProt O43186 1-299); conditions: protein: recombinant; tags: N-terminal GST; dsDNA, one strand shown
Chain of CRX (O43186 whole entry): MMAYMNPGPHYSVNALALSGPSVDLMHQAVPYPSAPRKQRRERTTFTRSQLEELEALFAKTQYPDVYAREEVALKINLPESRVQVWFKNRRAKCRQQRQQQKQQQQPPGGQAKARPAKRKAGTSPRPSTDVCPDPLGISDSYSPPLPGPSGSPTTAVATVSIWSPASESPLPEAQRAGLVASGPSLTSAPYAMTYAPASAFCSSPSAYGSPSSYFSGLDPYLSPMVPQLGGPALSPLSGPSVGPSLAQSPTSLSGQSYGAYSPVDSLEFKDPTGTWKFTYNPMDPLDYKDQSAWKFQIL
Outline: as §1

ETV1 = ETV1 (Homo sapiens, UniProt P50549 1-477); conditions: protein: recombinant; tags: N-terminal GST; dsDNA, one strand shown
Chain of ETV1 (P50549 whole entry): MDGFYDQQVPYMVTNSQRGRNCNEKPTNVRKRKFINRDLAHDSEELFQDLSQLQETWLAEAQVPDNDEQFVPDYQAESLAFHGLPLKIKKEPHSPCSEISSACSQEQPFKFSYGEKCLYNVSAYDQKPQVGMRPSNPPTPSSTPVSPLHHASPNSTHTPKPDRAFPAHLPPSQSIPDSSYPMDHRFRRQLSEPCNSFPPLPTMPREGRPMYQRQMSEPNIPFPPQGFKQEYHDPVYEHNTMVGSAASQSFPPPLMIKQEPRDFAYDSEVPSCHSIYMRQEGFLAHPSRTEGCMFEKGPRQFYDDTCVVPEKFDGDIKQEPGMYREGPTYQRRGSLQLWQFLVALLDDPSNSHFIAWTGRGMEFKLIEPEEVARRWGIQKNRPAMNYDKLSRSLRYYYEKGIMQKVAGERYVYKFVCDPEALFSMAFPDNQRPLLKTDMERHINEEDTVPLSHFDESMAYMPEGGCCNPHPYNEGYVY
Outline: as §1

ERF = target: T6, ERF (Homo sapiens, UniProt P50548 1-548); conditions: protein: recombinant; tags: N-terminal GST; dsDNA, one strand shown
T6 sequence: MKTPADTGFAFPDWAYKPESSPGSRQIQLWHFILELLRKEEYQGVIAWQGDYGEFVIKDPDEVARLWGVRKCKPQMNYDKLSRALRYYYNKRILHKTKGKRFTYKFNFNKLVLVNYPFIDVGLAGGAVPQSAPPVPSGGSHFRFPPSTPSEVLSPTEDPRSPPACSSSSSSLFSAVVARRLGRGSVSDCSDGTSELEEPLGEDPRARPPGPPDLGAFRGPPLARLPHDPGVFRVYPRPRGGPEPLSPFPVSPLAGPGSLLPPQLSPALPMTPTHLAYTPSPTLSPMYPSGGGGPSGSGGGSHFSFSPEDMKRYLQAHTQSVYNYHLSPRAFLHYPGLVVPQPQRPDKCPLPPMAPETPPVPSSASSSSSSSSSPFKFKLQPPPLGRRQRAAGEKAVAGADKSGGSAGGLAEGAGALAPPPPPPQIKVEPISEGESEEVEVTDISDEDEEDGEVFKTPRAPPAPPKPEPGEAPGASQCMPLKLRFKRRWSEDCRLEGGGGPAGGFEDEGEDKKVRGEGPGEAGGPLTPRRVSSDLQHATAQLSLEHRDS
Outline: as §1

ETV3L = target: T7, ETV3L (Homo sapiens, UniProt Q6ZN32 1-361); conditions: protein: recombinant; tags: N-terminal GST; dsDNA, one strand shown
T7 sequence: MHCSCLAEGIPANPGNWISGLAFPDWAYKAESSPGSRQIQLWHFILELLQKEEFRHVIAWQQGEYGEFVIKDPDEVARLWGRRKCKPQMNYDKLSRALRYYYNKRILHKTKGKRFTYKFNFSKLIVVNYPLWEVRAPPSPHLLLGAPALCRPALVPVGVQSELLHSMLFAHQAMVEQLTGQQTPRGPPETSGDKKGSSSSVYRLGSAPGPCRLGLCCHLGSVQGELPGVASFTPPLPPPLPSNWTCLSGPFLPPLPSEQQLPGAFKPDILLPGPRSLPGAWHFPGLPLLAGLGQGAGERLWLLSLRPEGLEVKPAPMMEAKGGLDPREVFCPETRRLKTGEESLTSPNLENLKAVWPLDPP
Outline: as §1

ETS2 = target: T8, ETS2 (Homo sapiens, UniProt P15036 1-469); conditions: protein: recombinant; tags: N-terminal GST; dsDNA, one strand shown
T8 sequence: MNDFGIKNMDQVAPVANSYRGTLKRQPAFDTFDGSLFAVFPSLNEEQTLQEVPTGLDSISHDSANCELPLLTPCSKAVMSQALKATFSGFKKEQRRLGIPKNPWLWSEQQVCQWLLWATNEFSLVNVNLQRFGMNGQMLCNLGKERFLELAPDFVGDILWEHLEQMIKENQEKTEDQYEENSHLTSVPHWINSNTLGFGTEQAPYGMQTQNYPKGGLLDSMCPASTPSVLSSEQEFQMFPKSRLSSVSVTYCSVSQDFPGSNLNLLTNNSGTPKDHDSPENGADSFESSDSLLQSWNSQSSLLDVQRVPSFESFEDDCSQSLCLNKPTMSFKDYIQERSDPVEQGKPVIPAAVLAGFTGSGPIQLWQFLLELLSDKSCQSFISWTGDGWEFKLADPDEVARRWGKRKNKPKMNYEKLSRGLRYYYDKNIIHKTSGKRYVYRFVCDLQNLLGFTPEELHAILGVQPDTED
Outline: as §1

SPDEF = target: T9, SPDEF (Homo sapiens, UniProt O95238 1-335); conditions: protein: recombinant; tags: N-terminal GST; dsDNA, one strand shown
T9 sequence: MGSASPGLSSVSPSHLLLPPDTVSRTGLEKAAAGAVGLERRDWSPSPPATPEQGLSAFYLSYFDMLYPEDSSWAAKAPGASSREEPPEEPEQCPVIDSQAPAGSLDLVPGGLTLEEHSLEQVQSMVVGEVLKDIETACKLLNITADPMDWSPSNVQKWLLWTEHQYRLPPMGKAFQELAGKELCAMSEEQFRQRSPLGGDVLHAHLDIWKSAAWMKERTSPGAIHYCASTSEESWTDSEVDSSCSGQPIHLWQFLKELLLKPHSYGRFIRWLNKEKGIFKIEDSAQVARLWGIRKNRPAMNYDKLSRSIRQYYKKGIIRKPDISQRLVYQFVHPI
Outline: as §1

ETV7 = target: T10, ETV7 (Homo sapiens, UniProt Q9Y603 1-341); conditions: protein: recombinant; tags: N-terminal GST; dsDNA, one strand shown
T10 sequence: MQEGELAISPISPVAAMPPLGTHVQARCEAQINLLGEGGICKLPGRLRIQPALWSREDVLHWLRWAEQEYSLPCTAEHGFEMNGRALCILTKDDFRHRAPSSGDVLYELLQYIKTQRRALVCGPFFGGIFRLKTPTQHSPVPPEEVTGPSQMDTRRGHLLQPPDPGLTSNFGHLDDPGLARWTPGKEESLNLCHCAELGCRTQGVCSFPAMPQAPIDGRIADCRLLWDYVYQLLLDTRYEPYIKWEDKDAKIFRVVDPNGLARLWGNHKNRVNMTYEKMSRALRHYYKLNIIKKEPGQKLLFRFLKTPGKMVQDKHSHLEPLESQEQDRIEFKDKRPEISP
Outline: as §1

ELF5 = target: T11, ELF5 (Homo sapiens, UniProt Q9UKW6-2 1-255); conditions: protein: recombinant; tags: N-terminal GST; dsDNA, one strand shown
T11 sequence: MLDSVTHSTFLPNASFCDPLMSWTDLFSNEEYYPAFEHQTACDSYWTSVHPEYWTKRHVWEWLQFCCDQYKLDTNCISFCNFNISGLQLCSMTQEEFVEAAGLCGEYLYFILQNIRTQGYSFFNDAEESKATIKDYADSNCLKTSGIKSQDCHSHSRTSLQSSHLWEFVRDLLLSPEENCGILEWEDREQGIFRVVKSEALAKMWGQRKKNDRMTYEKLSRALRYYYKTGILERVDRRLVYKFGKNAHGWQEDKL
Outline: as §1

ETV3 = target: T12, ETV3 (Homo sapiens, UniProt P41162-2 1-143); conditions: protein: recombinant; tags: N-terminal GST; dsDNA, one strand shown
T12 sequence: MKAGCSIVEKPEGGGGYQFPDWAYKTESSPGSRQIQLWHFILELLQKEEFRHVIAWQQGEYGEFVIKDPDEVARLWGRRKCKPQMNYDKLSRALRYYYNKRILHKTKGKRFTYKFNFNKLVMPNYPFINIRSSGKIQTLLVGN
Outline: as §1

ETV6 = ETV6 (Homo sapiens, UniProt P41212 1-452); conditions: protein: recombinant; tags: N-terminal GST; dsDNA, one strand shown
Chain of ETV6 (P41212 whole entry): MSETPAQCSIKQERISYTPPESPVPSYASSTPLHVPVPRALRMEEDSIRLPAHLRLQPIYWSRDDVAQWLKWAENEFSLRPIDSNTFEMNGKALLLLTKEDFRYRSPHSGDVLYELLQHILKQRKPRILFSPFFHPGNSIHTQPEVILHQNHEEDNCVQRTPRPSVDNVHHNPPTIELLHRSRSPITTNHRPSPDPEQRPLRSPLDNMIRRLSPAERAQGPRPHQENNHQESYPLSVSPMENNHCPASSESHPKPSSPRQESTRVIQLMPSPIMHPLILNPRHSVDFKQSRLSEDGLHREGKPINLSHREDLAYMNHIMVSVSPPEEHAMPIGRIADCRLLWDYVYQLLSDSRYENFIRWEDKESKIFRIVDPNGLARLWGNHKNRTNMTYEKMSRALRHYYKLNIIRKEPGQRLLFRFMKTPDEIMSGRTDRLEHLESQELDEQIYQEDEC
Outline: as §1

CGAATT
binding signal (FEV): 1.14 fold enrichment (6-mer frequency, TF over GST control)
binding signal (ETV5): 1.21 fold enrichment (6-mer frequency, TF over GST control)
binding signal (HSF1): 1.79 fold enrichment (6-mer frequency, TF over GST control)
binding signal (SPIC): 1.25 fold enrichment (6-mer frequency, TF over GST control)
binding signal (ELF4): 1.17 fold enrichment (6-mer frequency, TF over GST control)
binding signal (ELK4): 1.36 fold enrichment (6-mer frequency, TF over GST control)
binding signal (ETV2): 1.02 fold enrichment (6-mer frequency, TF over GST control)
binding signal (ELF3): 1.18 fold enrichment (6-mer frequency, TF over GST control)
binding signal (CRX): 1.63 fold enrichment (6-mer frequency, TF over GST control)
binding signal (ETV1): 1.15 fold enrichment (6-mer frequency, TF over GST control)
binding signal (ERF): 1.28 fold enrichment (6-mer frequency, TF over GST control)
binding signal (ETV3L): 1.28 fold enrichment (6-mer frequency, TF over GST control)
binding signal (ETS2): 1.14 fold enrichment (6-mer frequency, TF over GST control)
binding signal (SPDEF): 1.28 fold enrichment (6-mer frequency, TF over GST control)
binding signal (ETV7): 1.31 fold enrichment (6-mer frequency, TF over GST control)
binding signal (ELF5): 1.17 fold enrichment (6-mer frequency, TF over GST control)
binding signal (ETV3): 1.22 fold enrichment (6-mer frequency, TF over GST control)
binding signal (ETV6): 1.08 fold enrichment (6-mer frequency, TF over GST control)
